Bioassay records from PubChem BioAssay.
LAP4 TOR yeast: yeast TOR pathway LAP4-GFP modulation | S. cerevisiae LAP4-GFP multiplex, flow cytometry GFP, 3 h; median GFP as percent of DMSO wells | GFP response vs DMSO, % at 10 µM | actives 0.34% (n = 320,000) | AID 2023;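 active = GFP response vs DMSO above a set limit, about the screen mean plus 3 SD, cut at about 150% in these data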
MEP2-GFP yeast: alters MEP2-GFP fluorescence in TOR pathway yeast screen. S. cerevisiae MEP2-GFP strain, flow cytometry GFP, 3 h; 100% = DMSO control level. GFP response vs DMSO, % at 10 µM. actives 0.51% (n = 330,000). AID 2016;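 active = GFP response versus DMSO above a set limit, roughly screen mean plus 3 SD, cut at about 180% in these data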;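 also: median GFP fluorescence of the barcode-gated MEP2-GFP cells per well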
RPL19A-GFP yeast: yeast TOR pathway RPL19A-GFP modulation; S. cerevisiae RPL19A-GFP strain, flow cytometry, 3 h; active compounds read low; AID 2025; actives 0.3% (n = 330,000); percent response vs DMSO, % at 10 µM;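 active = percent response vs DMSO below 50%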;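 also: median channel GFP fluorescence of the barcoded RPL19A-GFP strain; ratio of sample median GFP to plate DMSO average so 100% = DMSO; lower means less RPL19A-GFP as with rapamycin TOR inhibition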
AGP1-GFP MLPCN: modulators of TOR pathway AGP1-GFP in S. cerevisiae. GFP response vs DMSO, % at 10 µM. S. cerevisiae AGP1-GFP multiplex flow cytometry, 3 h; GFP as percent of DMSO wells. actives 0.02% (n = 320,000);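 active = GFP response relative to DMSO above a set limit, near screen average plus 3 SD, cut at about 150% in these data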;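 also: median GFP channel fluorescence of the gated AGP1 strain per well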
CIT2-GFP yeast: modulators of TOR pathway CIT2-GFP in S. cerevisiae; S. cerevisiae CIT2-GFP strain, flow cytometry, 3 h; 100 means same as DMSO wells; GFP response vs DMSO, % at 10 µM; actives 0.065% (n = 320,000); AID 2029;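 active = GFP response relative to DMSO above a set limit, near the screen mean plus 3 SD, cut at about 150% in these data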;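 also: ratio of well median GFP fluorescence to mean of DMSO wells on the plate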
LAP4-GFP pick2: reconfirmed LAP4-GFP TOR pathway modulator in yeast. shares compounds with LAP4 TOR yeast. S. cerevisiae LAP4-GFP strain, flow cytometry GFP, 3 h. GFP response vs DMSO, % at 10 µM. actives 20% (n = 590). AID 2621;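 active = GFP signal as percent of the solvent control above about 150%, meaning raised reporter expression, limit read from the data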;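 also: ratio of well median GFP fluorescence to plate DMSO mean so 100% = DMSO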
MEP2 cherry2: second confirmation of modulators of TOR reporter MEP2-GFP in yeast | AID 2622 | GFP response vs DMSO, % at 10 µM | shares compounds with LAP4 TOR yeast | actives 10% (n = 590) | S. cerevisiae MEP2-GFP strain, flow cytometry GFP, 3 h;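 active = GFP signal above 150% of the solvent control wells, that is a rise of more than half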;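 also: median channel GFP fluorescence of all gated yeast cells per well; ratio of median GFP to plate DMSO average so 100% = DMSO level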
RPL19A GFP CP2: second confirmation of modulators of TOR reporter RPL19A-GFP in yeast | AID 2623 | S. cerevisiae RPL19A-GFP strain, flow cytometry GFP, 3 h; active compounds read low; 100% means same as DMSO wells | shares compounds with LAP4 TOR yeast | actives 3% (n = 590) | GFP response vs DMSO, % at 10 µM;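 active = under 65% GFP response relative to DMSO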;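 also: median GFP channel fluorescence per well over the all cells gate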
CIT2-GFP pick2: second confirmation of modulators of TOR reporter CIT2-GFP in yeast. shares compounds with LAP4 TOR yeast. S. cerevisiae CIT2-GFP strain, flow cytometry GFP, 3 h; DMSO control wells read 100%. GFP response vs DMSO, % at 10 µM. actives 8% (n = 590);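 active = GFP response vs DMSO above about 150%, limit read from the data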;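 also: median green fluorescence per well over all gated yeast cells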
AGP1-GFP pick2: yeast AGP1-GFP TOR reporter modulation, second cherry pick; shares compounds with LAP4 TOR yeast; S. cerevisiae AGP1-GFP strain, flow cytometry GFP, 3 h; percent response vs DMSO, % at 10 µM; 590 tested, under 10 active; AID 2643;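 active = over 150 percent of DMSO response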;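 also: median GFP channel fluorescence over all cells without mother daughter split; sample median GFP divided by mean DMSO control so 100% equals DMSO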
Yeast autofluor: yeast s288c autofluorescence artifact, counter-screen | shares compounds with LAP4 TOR yeast | S. cerevisiae s288c, 520 nm autofluorescence, flow cytometry, 3 h; active compounds read high; zero means same as solvent-only cells | fluorescence change (kMESF span) at 33 µM | 610 tested, under 10 active;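 active = fluorescence span over the dose series, or activity score, above about 33, limit read from the data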
s288c autofl DR: TOR screen hit shows autofluorescence in yeast s288c; shares compounds with LAP4 TOR yeast; S. cerevisiae s288c parental, compound autofluorescence, flow cytometry, 3 h; fluorescence change (span) at 33 µM; 110 tested, under 10 active; AID 488829;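 active = fluorescence change span, or the activity score built from it, above 25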
TORC1 bypass gr: compounds blocking wildtype yeast growth but not TORC1 bypass cells; shares compounds with LAP4 TOR yeast; S. cerevisiae BY4741 spot growth rating, 48-72 h; active compounds read low; growth rating (0-3) at 30 µM; 120 tested, under 10 active;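 active = growth rating at most 1 for wild type yeast while the TORC1 bypass strain still grows fully, rated 3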
An asterisk follows results filed as active. Sampled rows, rich in hits. Any-hit rate of the full collection: about 0.93%.

What do the screens show for `COc1c(OC(C)=O)c(=O)n2c3ccccc3c3ccnc1c32`?
LAP4 TOR yeast: 94.9; MEP2-GFP yeast: 245.4*; RPL19A-GFP yeast: 48.0*; AGP1-GFP MLPCN: 24.3; CIT2-GFP yeast: 93.0; LAP4-GFP pick2: 91.3; MEP2 cherry2: 91.5; RPL19A GFP CP2: 104.6; CIT2-GFP pick2: 108.6; AGP1-GFP pick2: 87.2

How did O=C1C(Cl)=C(Nc2ccccc2O)C(=O)N1CCc1ccccc1 do in these assays?
LAP4 TOR yeast: 98.8; MEP2-GFP yeast: 104.2; RPL19A-GFP yeast: 102.7; AGP1-GFP MLPCN: 97.4; CIT2-GFP yeast: 97.8; Yeast autofluor: 0.4

How did CN(Cc1ccccc1)C(=O)CCC1CCN(C(=O)c2ccccc2C(F)(F)F)CC1 do in these assays?
LAP4 TOR yeast: 99.1; MEP2-GFP yeast: 114.4; RPL19A-GFP yeast: 97.2; AGP1-GFP MLPCN: 106.2; CIT2-GFP yeast: 156.7*; LAP4-GFP pick2: 99.0; MEP2 cherry2: 101.5; RPL19A GFP CP2: 101.3; CIT2-GFP pick2: 109.7; AGP1-GFP pick2: 103.5

What do the screens show for `COc1ccc(S(=O)(=O)N2CCCCCC2)cc1C(=O)NC1(C)CCS(=O)(=O)C1` (centres undefined)?
LAP4 TOR yeast: 102.5; MEP2-GFP yeast: 101.8; RPL19A-GFP yeast: 100.0; AGP1-GFP MLPCN: 104.3; CIT2-GFP yeast: 105.3

What do the screens show for `CC(=O)NN1C(=O)/C(=C/c2ccc(Br)o2)SC1=S`?
LAP4 TOR yeast: 119.7; MEP2-GFP yeast: 186.9*; RPL19A-GFP yeast: 105.4; AGP1-GFP MLPCN: 103.7; CIT2-GFP yeast: 135.2; Yeast autofluor: 10.8

How did O=C(O)c1cccc(-n2cccc2/C=C\[N+](=O)[O-])c1 do in these assays?
LAP4 TOR yeast: 103.0; MEP2-GFP yeast: 98.0; RPL19A-GFP yeast: 96.2; AGP1-GFP MLPCN: 101.5; CIT2-GFP yeast: 109.9

Results for Cc1ccsc1CNC12CC3CC(CC(C3)C1)C2 ?
LAP4 TOR yeast: 94.1; MEP2-GFP yeast: 93.6; RPL19A-GFP yeast: 90.5; AGP1-GFP MLPCN: 94.4; CIT2-GFP yeast: 90.8

What do the screens show for `O=C(OCn1ncc(Br)c(Br)c1=O)c1ccc(F)cc1`?
LAP4 TOR yeast: 235.9*; MEP2-GFP yeast: 85.5; RPL19A-GFP yeast: 89.8; AGP1-GFP MLPCN: 80.9; Yeast autofluor: 0.61; s288c autofl DR: 0.36; TORC1 bypass gr: 2

What do the screens show for `O=C(CNC(=O)c1ccccc1)OCC(=O)c1ccc(Cl)s1`?
LAP4 TOR yeast: 189.8*; MEP2-GFP yeast: 108.8; RPL19A-GFP yeast: 95.6; AGP1-GFP MLPCN: 83.2; CIT2-GFP yeast: 90.7; LAP4-GFP pick2: 101.2; MEP2 cherry2: 103.1; RPL19A GFP CP2: 98.9; CIT2-GFP pick2: 100.1; AGP1-GFP pick2: 98.8

Results for COC(=O)C(CC(C)C)NC(=O)c1cccs1 (centres undefined) ?
LAP4 TOR yeast: inconclusive; MEP2-GFP yeast: inconclusive; RPL19A-GFP yeast: 86.2; AGP1-GFP MLPCN: 100.5; CIT2-GFP yeast: 92.5

What do the screens show for `O=C1N(c2ccccc2C(F)(F)F)OC1(Cc1ccccc1)c1ccccc1` (centres undefined)?
LAP4 TOR yeast: 93.8; MEP2-GFP yeast: 98.5; RPL19A-GFP yeast: 95.7; AGP1-GFP MLPCN: 96.5; CIT2-GFP yeast: 100.8; LAP4-GFP pick2: 111.5; MEP2 cherry2: 106.5; RPL19A GFP CP2: 109.3; CIT2-GFP pick2: 112.0; AGP1-GFP pick2: 102.8; Yeast autofluor: 0

Results for CC(C)[C@]1(c2ccccc2)ON(c2ccccc2C(F)(F)F)C1=O ?
LAP4 TOR yeast: 94.0; MEP2-GFP yeast: 93.8; RPL19A-GFP yeast: 93.9; AGP1-GFP MLPCN: 93.0; CIT2-GFP yeast: 93.7; LAP4-GFP pick2: 108.7; MEP2 cherry2: 103.2; RPL19A GFP CP2: 104.2; CIT2-GFP pick2: 114.2; AGP1-GFP pick2: 107.9; Yeast autofluor: -0.2

What do the screens show for `O=C(Nc1ccccc1)Nc1cccc(C(F)(F)F)c1`?
LAP4 TOR yeast: 98.2; MEP2-GFP yeast: 99.7; RPL19A-GFP yeast: 94.5; AGP1-GFP MLPCN: 94.5; CIT2-GFP yeast: 95.8

How did CCOC(=O)C1=C(COC(=O)CNC(=O)c2ccc(C)cc2)NC(=O)NC1C (centres undefined) do in these assays?
LAP4 TOR yeast: 81.8; MEP2-GFP yeast: 87.5; RPL19A-GFP yeast: 62.2; AGP1-GFP MLPCN: 87.6; CIT2-GFP yeast: 85.3; LAP4-GFP pick2: 98.1; MEP2 cherry2: 98.2; RPL19A GFP CP2: 99.0; CIT2-GFP pick2: 104.0; AGP1-GFP pick2: 101.5

How did CC(=O)c1c(C)[nH]c(C(=O)COC(=O)c2ccc(C)s2)c1C do in these assays?
LAP4 TOR yeast: 153.3*; MEP2-GFP yeast: 131.4; RPL19A-GFP yeast: 118.1; AGP1-GFP MLPCN: 124.1; CIT2-GFP yeast: 120.3; LAP4-GFP pick2: 99.0; MEP2 cherry2: 104.8; RPL19A GFP CP2: 101.3; CIT2-GFP pick2: 98.4; AGP1-GFP pick2: 100.1

Results for CCOC(=O)Cn1c(CN2CCOCC2)nc2c1c(=O)n(C)c(=O)n2C ?
LAP4 TOR yeast: 222.1*; MEP2-GFP yeast: 95.5; RPL19A-GFP yeast: 69.3; AGP1-GFP MLPCN: 106.2; CIT2-GFP yeast: 101.0; LAP4-GFP pick2: 108.2; MEP2 cherry2: 118.8; RPL19A GFP CP2: 101.5; CIT2-GFP pick2: 115.4; AGP1-GFP pick2: 99.0
